# According to the supplement of paper PMC11417369:
# ± gives the standard deviation of the averaged measurements. In all, about 25,000 sequences were measured (“ln(normalized median fluorescence intensity)”: median about 7.9, highest 2% from about 11 on). The full list was thinned out, with the highest values kept by preference.
# Test system: PfAP2-I AP2 domain 3 (GST-tagged)
# Assay: gcPBM binding intensity (ln(normalized median fluorescence intensity)); higher = stronger DNA binding
# Outline: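 Binding of GST-tagged P. falciparum DNA-binding domains, expressed in E. coli and used at about 25 μg on average, was carried out for 1 h in 1× PBS containing 1% milk, 0.2 mg/ml BSA, 0.5% salmon testes DNA and 0.03% Triton X-100. The target was an Agilent 4 × 180k array of primer-extended double-stranded 36-bp intergenic genomic probes plus negative controls, read with Alexa488 anti-GST antibody at 488 nm. Binding intensity is the highest Masliner-normalised natural-log median intensity across replicate spots of either probe orientation.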
row,Sequence,gcPBM binding intensity (ln)
1,ATTTATTTGAAGAATTGTACTAAATTATATAGCGGT [XGTACX_site4998],7.94 ± 0.49
2,ATACACACTCAAAAAAGTACTTAACTACATGAATTG [XGTACX_site6366],7.79 ± 0.55
3,AATTTAATATAATGCACACATAAAAAAAAAATCAAA [CACACA_site1],10.9 ± 0.65
4,TAAGTATATATATTTACACACATTTGTTTTTTTTTA [CACACA_site3784],7.57 ± 0.6
5,AGTTTCTATTTAGTGTGTACTTAAGAAAAATATCTC [XGTACX_site82],7.88 ± 0.4
6,TCCTTATATTTGCACACACACACAAGAAAATGAAAA [CACACA_site6613],10.3 ± 0.54
7,TTTAAAATAAATTAATAGAACAAAAATAAAATGATT [GTGCAC_negctrl_site375],7.78 ± 0.67
8,TTTTTAATTTTGTGGGTGCTTTCGTGTTATTATATA,9.415 ± 0.021
9,TTTGTTATATTTAATACACACATATTATAAACACAT [CACACA_site7703],8.07 ± 0.34
10,AGTGTTTTTTATAAAGTGCAATATAAAAACAAAATG,11.3 ± 0.75
11,TATTTTTTTTTTATATGTACATAATTTCAAATAAAT [XGTACX_site7747],7.97 ± 0.41
12,TACTTTTTTTTTTTTTTTTTTTTTTTTTCCCTTTTT [CACACA_negctrl_site761],7.47 ± 0.53
13,GATAATCAGAATGGGGTGCAAAGAAAAAAAAAAAAA,10.7 ± 0.46
14,TATATATATTAGTGTGCACACTTTTTATTTTTATCC [CACACA_site8506],9.33 ± 0.4
15,GGGAAAATAAATAAAGTGCAGATATTAAAAGTTGTA,8.85 ± 0.31
16,ACATCATAAAATTTATGTACACATTTTTAATTATAC [XGTACX_site7759],8.19 ± 0.19
17,AAACACACACACAAATGTACATATATATATATATTT [XGTACX_site5090],7.92 ± 0.51
18,TTTTGTTTTTGTAGAGTGCATAAAGAAGATATGTAT,11.1 ± 0.86
19,AAAAATAATGCACATATATATAATATGTATATGTAT [CACACA_negctrl_site443],11 ± 0.6
20,AATCAATTAATATTAGCATAAAATTTTATTATTTTG [XGTACX_negctrl_site479],7.46 ± 0.71
21,ATTTTTTTATTTTGTGCACACACATAAAAATATATA [CACACA_site762],11.1 ± 0.27
22,TTTTTATAGAATTTAACACACATTTCATATAAAAAA [CACACA_site7453],7.86 ± 0.47
23,TATATTAACAAAATGGTGCAATAATTTCTATATTGT [GTGCAC_site9430],11.2 ± 0.54

row,Sequence,gcPBM binding intensity (ln)
1,AAAATTTAATATAATGCACACATAAAAAAAAAATCA [CACACA_site7882],11.2 ± 0.76
2,AAAATCAAGTAGTATAAAGTAAGTATCATAAAAATA [CACACA_negctrl_site1554],7.63 ± 0.59
3,TTTGAATACTGAATGGTGCAAATTGTTCTCCCCATG,10.9 ± 0.61
4,TACAAACACCCATATACACACAAAAAAAAAATAAAA [CACACA_site5421],7.78 ± 0.31
5,TTCATTTTATTTTAAGTGCATATTTTTATTTTTTTG,8.82 ± 0.099
6,CTATTTTAATATTTTACACACCATGTAAAATATATA [CACACA_site5732],7.97 ± 0.28
7,AATTTTCATTTTAGAAGTACACACAAAAAATAAAAT [XGTACX_site4426],8.13 ± 0.22
8,TTACATACAATTGGTGTGCACATATATATATATATA,10.29 ± 0.049
9,TTTGTGTATATATAATGTACATTATATTTTTATTAT [XGTACX_site6506],8.13 ± 0.45
10,ATGGCATAAATATATGCACACACAAAAAAAAAAAAA [CACACA_site7902],8.98 ± 0.11
11,TCTATTAATTAATATACACACATTATATATATATAT [CACACA_site8815],9.375 ± 0.049
12,AATTTAATATAATGCACACATAAAAAAAAAAAATTC [CACACA_site1504],11 ± 0.61
13,GAATAAATTAAAAACGCATGTATCATTACTACATAA [TGCATGCA_site111],7.36 ± 0.48
14,TTTTTTATTGTGATACGTATATTATTTTATGATAAA [CACACA_negctrl_site1591],8.04 ± 0.6
15,AATGTCCTTATTTGCACACACACATATAAGAAATTT [CACACA_site3186],9.91 ± 0.23
16,ATAAAGGAATTTTATACACACAACATATATATATAT [CACACA_site2861],9.45 ± 0.6
17,CCAGGAAAAATTTATTGTACATATATTTTTATGCTC [XGTACX_site7154],7.68 ± 0.53
18,AATAGTAAAAATCACTGTACGTTTATTTTTAAAATG [XGTACX_site1035],7.79 ± 0.28
19,TAAACATAAATATGCACACATATACATATATTCATA [CACACA_site2667],8.69 ± 0.099
20,TAGGTCCTCATTTTATGTACATAAAGAAATATGATT [XGTACX_site4138],7.86 ± 0.36
21,TATATATATATTTATACACACATTAGTGTAGACATG [CACACA_site8964],8.915 ± 0.021
22,TTATTTATTTATATAGTGCAATAAACACATAAATAG,10.8 ± 0.47
23,AATAACAAAATATTAACACACATAACATATTATAAA [CACACA_site2803],7.55 ± 0.47

row,Sequence,gcPBM binding intensity (ln)
1,TTTTGATATAAATATTAGATTAATAAATAAAAAAAT [CACACA_negctrl_site1635],7.8 ± 0.39
2,AAAATTAAAATATCACGTACGAAGAAAAAATTAAGA [XGTACX_site6437],7.86 ± 0.54
3,TATATATATATATGTGCACACATAATAAAAAAAAAA [CACACA_site3830],10.55 ± 0.035
4,TAAAAATTAAAAAGGGTGCAAAAAAAAAAAAAAAAA [GTGCAC_site9733],11 ± 0.61
5,AATGTAACAACTTTTTGTACTTAAGAAATAATAAAT [XGTACX_site3310],7.64 ± 0.61
6,TTATATCAAGGGAATGCATGCATATCGTTTTGTATT [TGCATGCA_site327],7.68 ± 0.88
7,AGTAATTATTTTAGAGTGCATAGTTTTTTAATAAAT,9.54 ± 0.18
8,GTGCAAAATATTTTTACACACAAATTTTTACAACAG [CACACA_site3357],9.99 ± 0.63
9,TACATTTCATTGTAATCATAAAAAATAAAGAAAAAA [XGTACX_negctrl_site542],7.58 ± 0.61
10,TTAAAATAAAGAAAATGTACATAAATAAAAATAAAG [XGTACX_site2280],8.35 ± 0.45
11,ATTAAAACACAATATTCACACATGTATATTATATAT [CACACA_site5191],7.72 ± 0.51
12,ATATAATAAATGTAGGTGCATAAAAATATTTTGTTA [GTGCAC_site9780],11 ± 0.45
13,TTTTATGCGCAATAAGTGCATTTAAAATATATATAT,11 ± 0.13
14,TTTTTTTTTTTGTGTGCATGTGCTAGGAAAGGTAGG [TGCATGCA_site330],8.85 ± 0.11
15,TATCCCTTAGAATACACACCCATATGAGGGTGAACT [CACACA_site5610],7.76 ± 0.26
16,ATTATAATGGTAAAGTGTACAAATTTTTATTACACC [XGTACX_site5274],8.49 ± 0.092
17,ATATAAAACTAATTTCTTTTTCTCCTTTTATTTTGT [CACACA_negctrl_site1251],7.8 ± 0.59
18,ATTCACAAATATATGGTGCATAATATATATATATAT [GTGCAC_site9674],11.31 ± 0.078
19,ATTGAACACATCTATGCATGCACGGAAAAAAGTACA [TGCATGCA_site401],11 ± 0.28
20,ATAATAAATTCTACGCGTACAAAACCATGAACATTA [XGTACX_site7505],8.02 ± 0.38
21,TATATTATATATATACTGCACTGTTTTACAAAATTA,10.8 ± 0.57
